Where a name gives a salt, the structure may show the parent alone. ± gives the standard deviation of the averaged measurements.
Each compound was assayed on Toxoplasma gondii RH (in HFF) (assay: parasite growth relative to the screen mean (all compounds = 100%); higher = less inhibition of parasite growth). Settings: 5 µM; 72 h; oxygen 21 %.
Method in brief: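 RH β-Gal–GFP Toxoplasma at MOI 1:5 was used to infect confluent human foreskin fibroblasts in 96-well plates within 2 h of pin-transferring compounds to 5 µM final. After 72 h at 21% O2, parasite number was determined by CPRG β-Gal assay against standard curves on the same plate. Growth is relative to the screen mean and averaged over two screens, with all compounds = 100%.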

| Structure (SMILES) | parasite growth |
| --- | --- |
| NCC(O)c1ccc(O)cc1 (centres undefined) [Octopamine hydrochloride] | 76.6 ± 12% |
| CC(C)(C)OC(=O)c1ncn2c1[C@@H]1CCCN1C(=O)c1c(Br)cccc1-2 [Bretazenil] | 87.1 ± 5.4% |
| CN1[C@@H]2CC[C@H]1C[C@@H](OC(=O)c1cc(Cl)cc(Cl)c1)C2 | 70.1 ± 18% |
| C=C(C)[C@H]1CN[C@H](C(=O)O)[C@H]1CC(=O)O [Kainic acid] | 58.7 ± 12% |
| Clc1ccc(C2=CCCC3CCC2N3)cn1 (centres undefined) [UB 165 fumarate] | 106 ± 11% |
| N[C@@H](Cn1oc(=O)[nH]c1=O)C(=O)O [L-Quisqualic acid] | 99 ± 20% |
| CCCN(C/C=C/I)C1CCc2ccc(O)cc2C1 (centres undefined) [7-Hydroxy-PIPAT maleate] | 181 ± 37% |
| FC(F)(F)c1cccc(C2=CCN(CCc3ccc4ccccc4c3)CC2)c1 [Xaliproden hydrochloride] | 159.2 ± 1.1% |
| Cc1[nH]c2ccc(Cl)cc2c1C1=CCNCC1 | 129 ± 8.1% |
| COc1ccc2[nH]cc(C3=CCNCC3)c2c1 | 105 ± 28% |
| Oc1ccc2c3c1O[C@H]1c4c(c5ccccc5n4Cc4ccccc4)C[C@@]4(O)C(C2)N(CC2CC2)CC[C@]314 [N-Benzylnaltrindole hydrochloride] | < 0% |
| N.N.[Cl][Pt][Cl] [Cisplatin] | 144 ± 80% |
| CC(C)(c1ccc(OCC2CO2)cc1)c1ccc(OCC2CO2)cc1 (centres undefined) | 157 ± 30% |
| OC1CCCCC1N1CCC(c2ccccc2)CC1 (racemic) [(±)-Vesamicol hydrochloride] | 100 ± 8.3% |
| COC(=O)[C@@H](N)CCCNC(=N)N[N+](=O)[O-] [L-NAME hydrochloride] | 81.5 ± 24% |
| CC(N)Cc1c[nH]c2ccc(OCc3cccs3)cc12 (centres undefined) [BW 723C86 hydrochloride] | 133 ± 3.8% |
| C[C@@]12C(=O)OC(=O)[C@]1(C)[C@H]1CC[C@@H]2O1 [Cantharidin] | 68.8 ± 46% |
| CC(C)(Cc1c[nH]c2ccc(Cl)cc12)NCCOc1ccccc1OCC1CC1 | < 0% |
| C#CCOC(=O)C1=CCCN(C)C1 [Arecaidine propargyl ester tosylate] | 137 ± 4.5% |
| N[C@H](C(=O)O)c1cc(O)no1 [Ibotenic acid] | 136 ± 26% |

| Structure (SMILES) | parasite growth |
| --- | --- |
| O[C@H]1[C@H](O)[C@@H](O)CN2CC[C@H](O)[C@H]12 [Castanospermine] | 150 ± 7.6% |
| CC(C(=O)OC1CC2CCC(C1)N2C)c1ccc(Br)cc1 (centres undefined) [PG-9 maleate] | 101 ± 1.4% |
| CN(C)c1ccc(/C=C2\CCCN=C2c2cccnc2)cc1 [DMAB-anabaseine dihydrochloride] | 97.4 ± 15% |
| COc1ccc(-n2nc(C(F)(F)F)cc2-c2ccc(Cl)cc2)cc1 | 117 ± 22% |
| CCCN1CCO[C@@H]2c3cc(O)ccc3OC[C@H]21 | 96 ± 2.6% |
| COc1ccc(CNC(=O)/C=C/c2ccc3[nH]cc(CCN(C)C)c3c2)cc1 | 98.3 ± 31% |
| NCC(CS(=O)(=O)O)c1ccc(Cl)cc1 (centres undefined) [Saclofen] | 114 ± 24% |
| O=C1C2CCN(CC2)C1(CO)CO | 144 ± 4% |
| CC(C)n1cnc2c(C(=O)N[C@H]3CN4CCC3CC4)cc(Cl)cc21 | 71.5 ± 9.6% |
| S=C=Nc1cccc(C2(N3CCCCC3)CCCCC2)c1 [Metaphit] | 51.3 ± 6% |
| Oc1ccc2c3c1O[C@H]1c4oc5ccccc5c4C[C@@]4(O)[C@@H](C2)N(CC2CC2)CC[C@]314 [Naltriben mesylate] | 127 ± 55% |
| CN1[C@@H]2C[C@@H](OC(=O)[C@H](CO)c3ccccc3)C[C@H]1[C@@H]1O[C@@H]12 [Scopolamine hydrobromide] | 83.5 ± 48% |
| CN1CCN(c2ccc3ccccc3n2)CC1 [N-Methylquipazine dimaleate] | 111 ± 14% |
| CCCN(CCC)C1Cc2cc(OC)c(OC)cc2C1 | 123 ± 7.5% |
| CS(=O)(=O)Nc1ccc(Cc2noc(-c3ccc4[nH]cc(CCN)c4c3)n2)cc1 | 124 ± 6.6% |
| CCCN(CCC)C1CCc2ccc(O)cc2C1 (centres undefined) [7-Hydroxy-DPAT hydrobromide] | 67.2 ± 33% |
| C[C@@]12N[C@@H](Cc3ccccc31)c1ccccc12 [(-)-MK 801 maleate] | 111 ± 10% |
| Cc1ccc(C[N+](C)(C)C)o1 [5-Methylfurmethiodide] | 100 ± 6.6% |
| Oc1cc2c(cc1O)[C@H]1c3ccccc3CN[C@@H]1CC2 (racemic) [Dihydrexidine hydrochloride] | 153 ± 4.6% |

— the supplement of paper PMC4894684
